From PubChem BioAssay (EPA / NIEHS)
The source made the active and inactive calls. The calls were made as follows: active = hit-call score of the fitted dose curve at least 0.9, where 1 is the maximum; inactive = score below 0.9.

assay: ATG_TCF_b_cat_CIS: Attagene CIS-FACTORIAL HepG2 Assay for human T-Cell-Factor with beta-catenin (TCF/b-cat) (AID 2282965); details: HepG2 TCF/beta-catenin cis-reporter transcription, actives raise or lower the signal
Protocol: ATG_CIS is a cell-based, multiplexed-readout assay that uses HepG2, a human liver cell line, with measurements taken at 24 hours after chemical dosing in a 24-well plate.ATG_TCF_b_cat_CIS is one of 52 assay component(s) measured or calculated from the ATG_CIS assay. It is designed to make measurements of mRNA induction, a form of inducible reporter, as detected with fluorescence intensity signals by Reverse transcription polymerase chain reaction (RT-PCR) and Capillary electrophoresis technology.Data from the assay component ATG_TCF_b_cat_CIS was analyzed into 1 assay endpoint. This assay endpoint, ATG_TCF_b_cat_CIS, was analyzed with bidirectional fitting relative to DMSO as the negative control and baseline of activity. Using a type of inducible reporter, measures of mRNA for gain or loss-of-signal activity can be used to understand the reporter gene at the transcription factor-level as they relate to the gene TCF7 and TCF7L2 and LEF1 and TCF7L1. Furthermore, this assay endpoint can be referred to as a primary readout, because this assay has produced multiple assay endpoints where this one serves a reporter gene function. To generalize the intended target to other relatable targets, this assay endpoint is annotated to the dna binding intended target family, where the subfamily is HMG box protein.
Human liver HepG2 cells are transiently transfected with multiple reporter transcription units (MRTUs) in 6-well plates using FuGene 6 reagent (Roche; 3 ml FuGene/1 mg DNA). The MRTU constructs are regulated by a cis-regulating element (promoter). […] A major difference between the CIS and TRANS system is that in CIS activities of endogenous TFs are measured, whereas the TRANS assay evaluates changes in activities of exogenous, chimeric NR-Gal4 proteins. […] At the end of 24 hour incubation, total RNA was isolated using TriZol reagent (Invitrogen). The isolated RNA is then reverse-transcribed using oligo(dT) primer and Mo-MLV reverse transcriptase (Invitrogen) with DNAse I (Ambion) treatment for 30 min. The one-tenth of the produced cDNA was amplified by PCR using Taq DNA polymerase (Invitrogen) and two reporter sequence-specific primers. The PCR products were fluorescently labeled by primer extension with 6-arboxyfluorescein (6-FAM) 5'-labeled reporter sequence-specific primer (2 min at 95 C, 20 s at 68 C and 10 min at 72 C) and these products were digested with 5U of HpaI (New England Biolabs) for 2h at 37 C. The fragments were purified using Qiaquick PCR columns (Qiagen), analyzed on an ABI 3130xL genetic analyzer (Applied Biosystems) with peak positions identified by using a set of X-rhodamine (ROX)-labeled MapMarker1000 molecular weight standards (BioVentures). The raw capillary electrophoresis data was processed using Attagraph software (Attagene).

Structure (SMILES)	outcome
CCN(CC)c1nc(C)cc(OP(=S)(OC)OC)n1	inactive
CC(C)N1C(=O)N(c2ccccc2)CSC1=NC(C)(C)C	inactive
CNC(=O)Oc1cccc2ccccc12	inactive
C=CCOC(=O)C(C)(C)OC(=O)c1cc(-n2c(=O)cc(C(F)(F)F)n(C)c2=O)ccc1Cl	inactive
CC(C)NC(=O)N1CC(=O)N(c2cc(Cl)cc(Cl)c2)C1=O	inactive
CS(=O)(=O)c1ccc(C(=O)C2C(=O)CCCC2=O)c([N+](=O)[O-])c1	inactive
CCCCOCN(C(=O)CCl)c1c(CC)cccc1CC	inactive
Nc1cnn(-c2ccccc2)c(=O)c1Cl	inactive
Nc1c(Cl)c(F)nc(OCC(=O)O)c1Cl	inactive
CN=C=S	inactive
Cc1cnc(C2=NC(C)(C(C)C)C(=O)N2)c(C(=O)O)c1 (stereo not given)	inactive
CCOc1nc(F)cc2nc(S(=O)(=O)Nc3c(Cl)cccc3Cl)nn12	inactive
COC(=O)N(C(=O)N1CO[C@@]2(C(=O)OC)Cc3cc(Cl)ccc3C2=N1)c1ccc(OC(F)(F)F)cc1	inactive
COC(=O)c1c(C(F)F)nc(C(F)(F)F)c(C2=NCCS2)c1CC(C)C	inactive
COP(=S)(OC)Oc1ccc([N+](=O)[O-])c(C)c1	inactive
CCC(C)n1c(=O)[nH]c(C)c(Br)c1=O (stereo not given)	inactive
COCC(C)N(C(=O)CCl)c1c(C)csc1C (stereo not given)	inactive
CN/C(=N\[N+](=O)[O-])NCc1cnc(Cl)s1	inactive
COc1cc(Cl)c(OC)cc1Cl	inactive
COP(=O)(OC)O/C(C)=C/C(=O)N(C)C	inactive

Structure (SMILES)	outcome
Cc1nc(N(C)C)nc(OC(=O)N(C)C)c1C	inactive
O=C(Nc1ccccc1-c1ccc(Cl)cc1)c1cccnc1Cl	inactive
COCC(=O)N(c1c(C)cccc1C)C(C)C(=O)OC (stereo not given)	inactive
CCN(CC)C(=O)C(C)Oc1cccc2ccccc12 (stereo not given)	inactive
CCCCC(O)(Cn1cncn1)c1ccc(Cl)cc1Cl (stereo not given)	inactive
Cc1c(COC(=O)[C@@H]2[C@H](/C=C(\Cl)C(F)(F)F)C2(C)C)cccc1-c1ccccc1	inactive
Cn1c(-c2ccccc2)cc(-c2ccccc2)[n+]1C	inactive
Nc1c(Cl)c(Cl)nc(C(=O)O)c1Cl	inactive
CC(C)N1C(=O)c2ccccc2NS1(=O)=O	inactive
CC(C)(C)C(=O)C(Oc1ccc(Cl)cc1)n1cncn1 (stereo not given)	inactive
CCOP(=O)(OCC)Oc1nc(Cl)c(Cl)cc1Cl	inactive
CC(C)Nc1nc(Cl)nc(NC(C)C)n1	inactive
CC1(C)C(C=C(Cl)Cl)C1C(=O)OC(C#N)c1cccc(Oc2ccccc2)c1 (stereo not given)	inactive
O=C1C2CC=CCC2C(=O)N1SC(Cl)(Cl)Cl (stereo not given)	inactive
C=C(C)CN(CC)c1c([N+](=O)[O-])cc(C(F)(F)F)cc1[N+](=O)[O-]	inactive
CC1(C)C(C(=O)OC(C#N)c2cccc(Oc3ccccc3)c2)C1(C)C (stereo not given)	inactive
Cc1ccc(N=CN(C)C=Nc2ccc(C)cc2C)c(C)c1	inactive
N#CN=C1SCCN1Cc1ccc(Cl)nc1	inactive
CCCN(CC)CC1COC2(CCC(C(C)(C)C)CC2)O1 (stereo not given)	inactive
CC1(C)CCC(=Cc2ccc(Cl)cc2)C1(O)Cn1cncn1 (stereo not given)	inactive
